# Source: the supplement of paper PMC7184167
# Structures can show the parent of a compound that is named as a salt.
# Tested on: replication-induced senescent mouse newborn dermal fibroblasts (NBF)
# Assay: relative cell viability of senescent cells (fraction); higher = less killing of senescent cells
# Settings: 1 µM; 3 days
# Procedure: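 Replication-induced senescent newborn mouse skin fibroblasts (NBFs) in 24-well plates were treated with a Selleck FDA-approved drug library at 1 µM for 3 days.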
row,Structure (SMILES),relative cell viability
1,CC(C)(C)c1cc(C(C)(C)C)c(NC(=O)c2c[nH]c3ccccc3c2=O)cc1O [Ivacaftor (VX-770)],0.533
2,CS(=O)(=O)N1CCN(Cc2cc3nc(-c4cccc5[nH]ncc45)nc(N4CCOCC4)c3s2)CC1 [Pictilisib (GDC-0941)],0.681
3,C[C@]12CCC(=O)C=C1CC[C@@H]1[C@@H]2[C@@H](O)C[C@@]2(C)[C@H]1CC[C@]2(O)C(=O)CO [Hydrocortisone],0.786
4,CCN(CC)CC#CCOC(=O)C(O)(c1ccccc1)C1CCCCC1 (stereo unspecified) [Oxybutynin],0.938
5,CC(=O)[C@H]1CC[C@H]2[C@@H]3CCC4=CC(=O)CC[C@]4(C)[C@H]3CC[C@]12C [Progesterone],0.968
6,Clc1cccc(Cl)c1NC1=NCCN1 [Clonidine HCl],1.04
7,CN1CC(=O)N2[C@H](c3ccc4c(c3)OCO4)c3[nH]c4ccccc4c3C[C@@H]2C1=O [Tadalafil],0.318
8,COc1cc2ncnc(Nc3ccc(F)c(Cl)c3)c2cc1OCCCN1CCOCC1 [Gefitinib (ZD1839)],1.01
9,[I-].[K+] [Potassium Iodide],0.937
10,Nc1ccc(O)c(C(=O)O)c1 [Mesalamine],0.351
11,CO[C@H]1/C=C/O[C@@]2(C)Oc3c(C)c(O)c4c(O)c(c(/C=N/N5CCN(C6CCCC6)CC5)c(O)c4c3C2=O)NC(=O)/C(C)=C\C=C\[C@H](C)[C@H](O)[C@@H](C)[C@@H](O)[C@@H](C)[C@H](OC(C)=O)[C@@H]1C [Rifapentine],0.659
12,CC1=C(/C=C/C(C)=C/C=C/C(C)=C/C(=O)O)C(C)(C)CCC1 [Tretinoin],0.466
13,C[C@H]1C[C@H]2[C@@H]3CCC4=CC(=O)C=C[C@]4(C)[C@H]3C(=O)C[C@]2(C)[C@@]1(O)C(=O)CO [Meprednisone],1.09
14,CC(=O)OCC(=O)[C@@]12N=C(C)O[C@@H]1C[C@H]1[C@@H]3CCC4=CC(=O)C=C[C@]4(C)[C@H]3[C@@H](O)C[C@@]12C [Deflazacort],1.04
15,Oc1ccc(/C=C/c2cc(O)cc(O)c2)cc1 [Resveratrol],1.02
16,NC(=O)c1ccc(I)c([N+](=O)[O-])c1 [Iniparib (BSI-201)],0.209

row,Structure (SMILES),relative cell viability
1,COc1ccc2[nH]cc(CCNC(C)=O)c2c1 [Melatonin],1.05
2,COCCOC(=O)C1=C(C)NC(C)=C(C(=O)OC(C)C)C1c1cccc([N+](=O)[O-])c1 (stereo unspecified) [Nimodipine],1.15
3,COc1ccc(-c2nc3cc(C4=NNC(=O)CC4C)ccc3[nH]2)cc1 (stereo unspecified) [Pimobendan],0.639
4,O=C(O)C[C@H](O)C[C@H](O)/C=C/c1c(C2CC2)nc2ccccc2c1-c1ccc(F)cc1 [Pitavastatin Calcium],1.08
5,Nc1ncnc2c1ncn2[C@@H]1O[C@H](CO)[C@@H](O)[C@@H]1O [Vidarabine],0.744
6,CO[C@H]1C[C@@H]2CC[C@@H](C)[C@@](O)(O2)C(=O)C(=O)N2CCCC[C@H]2C(=O)O[C@H]([C@H](C)C[C@@H]2CC[C@@H](OCCO)[C@H](OC)C2)CC(=O)[C@H](C)/C=C(\C)[C@@H](O)[C@@H](OC)C(=O)[C@H](C)C[C@H](C)/C=C/C=C/C=C/1C [Everolimus (RAD001)],0.765
7,Cn1c(=O)c2c(ncn2CC(O)CO)n(C)c1=O (stereo unspecified) [Dyphylline],0.335
8,CC[C@H]1OC(=O)[C@H](C)[C@@H](O[C@H]2C[C@@](C)(OC)[C@@H](O)[C@H](C)O2)[C@H](C)[C@@H](O[C@@H]2O[C@H](C)C[C@H](N(C)C)[C@H]2O)[C@](C)(O)C[C@@H](C)C(=O)[C@H](C)[C@@H](O)[C@]1(C)O [Erythromycin],0.796
9,Cc1[nH]c2ccccc2c1CCNCc1ccc(/C=C/C(=O)NO)cc1 [Panobinostat (LBH589)],1.08
10,CNC(=O)c1ccc2cc([C@@]3(O)CCn4cncc43)ccc2c1 [TAK-700 (Orteronel)],0.282
11,Nc1nc2c(ncn2COC(CO)CO)c(=O)[nH]1 [Ganciclovir],0.995
12,Nc1cccc2c1C(=O)N(C1CCC(=O)NC1=O)C2=O (stereo unspecified) [Pomalidomide],1.19
13,Clc1ccc2nsnc2c1NC1=NCCN1 [Tizanidine HCl],0.994
14,O=C(O)c1ccc(-n2nc(-c3ccccc3O)nc2-c2ccccc2O)cc1 [Deferasirox],1.07
15,CCCC(CCC)C(=O)O [Divalproex Sodium],1.11
